The results in this text go back to PubChem BioAssay (NCATS).

Assay [1] deals with Ubiquitin carboxyl-terminal hydrolase 1 (Homo sapiens) (UniProt O94782). As to the kind of experiment: Inhibitors of USP1/UAF1: Pilot qHTS (AID 504865; active means well fitted inhibition curve with a large enough effect; further: nearly all actives have a fitted effect of over 35% in size; further: potency means the concentration at half of the fitted maximal effect). The essentials:
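USP1/UAF1 complex (1nM) preincubated with compound 15 min at room temperature, then Ub-Rho substrate (150nM final) added. Fluorescence read kinetically at 480/540 nm, 6 reads every 60 seconds. Buffer: 50mM HEPES pH 7.8, 0.5mM EDTA, 0.1 mg/ml BSA, 1mM TCEP, 0.01% Tween-20.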

In assay [2] the target is Estrogen receptor (Homo sapiens) (UniProt P03372). As to the kind of experiment: qHTS assay for small molecule antagonists of estrogen receptor alpha signaling (AID 588513; active means well fitted curve in the direction sought with a large enough effect in the signal ratio, with a control signal flat, not every such curve was filed as active; the % refers to the signal ratio; further: on the % scale 0 is the no-effect control and ±100 the full control effect). In outline:
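ER-alpha-UAS-bla GripTite HEK 293 cells in medium with 2% charcoal/dextran-treated FBS were preincubated 4 h at 37 C, dosed with compound (1:2 titration), stimulated with 0.5nM 17-beta-estradiol for 18 h, then read by CCF4 beta-lactamase fluorescence.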

For assay [3], the target named is Bile acid receptor (Homo sapiens) (UniProt Q96RI1). As to the kind of experiment: qHTS assay for small molecule antagonists of farnesoid X receptor signaling (AID 588526). Further: on the % scale 0 is the no-effect control and ±100 the full control effect. The essentials: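 Beta-lactamase reporter antagonist mode: HEK293T FXR-UAS-bla cells, titrated compound, CDCA stimulation, 16 h 37 C, CCF4 dye 2 h RT. Data normalized to CDCA 50 uM and DMSO; Hill-fit IC50.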

Assay [4] deals with Glucocorticoid receptor (Homo sapiens) (UniProt P04150). As to the kind of experiment: qHTS assay for small molecule agonists of glucocorticoid receptor signaling (AID 588532; active means well fitted curve in the direction sought with a large enough effect in the signal ratio, with a control signal flat; the % refers to the signal ratio;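 further: 100% = dexamethasone at 0.1 µM and 0% = DMSO only wells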). As to conditions: HeLa MMTV-bla, beta-lactamase ratio, agonist, 18 h; stronger effect = higher value; percent of dexamethasone control, DMSO zero. In outline:
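Agonist-mode qHTS: GRE-driven beta-lactamase in HeLa cells exposed 18 h to titrated compounds (up to 92 uM), then CCF4 ratio read after 2 h at RT; Hill-fitted EC50, efficacy relative to 0.1 uM dexamethasone.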

The target in assay [5] is Vitamin D3 receptor (Homo sapiens) (UniProt P11473). As to the kind of experiment: qHTS assay for small molecule antagonists of vitamin D receptor signaling (AID 588541).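 Further: receptor activated by calcitriol during compound treatment; series mostly up to about 77 µM; on the % scale 0 is the no-effect control and ±100 the full control effect.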 In outline: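 Antagonist-mode beta-lactamase reporter assay: HEK293T VDR-UAS-bla cells were exposed to titrated compound alongside 1-alpha,25-dihydroxyvitamin D3 at 3 nM final for 16 h. Values were normalized to the 50 nM agonist control and DMSO basal, with IC50 and efficacy from Hill equation fits.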

Assay [6] shares this target. Put plainly: qHTS assay for small molecule agonists of vitamin D receptor signaling (AID 588543).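 Further: 0% = DMSO basal and 100% = reference agonist control.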 In outline: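 GeneBLAzer VDR-UAS-bla HEK293T cells in 2% charcoal-stripped FBS medium were dosed with compound titrations for 16 h at 37 °C; CCF4 β-lactamase readout (405 nm ex, 460/530 nm em). EC50 and efficacy from Hill fits, normalized to 50 nM calcitriol (100%) and DMSO (0%).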

The target of assay [7] is Thyroid hormone receptor beta (Homo sapiens) (UniProt P10828). Put plainly: qHTS assay for small molecule agonists of thyroid hormone receptor beta signaling (AID 588545).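 Further: 0% = DMSO only and 100% = 10 nM T3.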 The essentials:
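Stimulation of a TR-driven beta-lactamase reporter was quantified in GripTite HEK 293 cells. Compound series ran for 18 hrs; curves were normalized to T3 and DMSO controls and fitted to yield EC50.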

In assay [8] the target is DNA dC->dU-editing enzyme APOBEC-3G (Homo sapiens) (UniProt Q9HC16). Put plainly: qHTS for inhibitors of Vif-A3G interactions: Validation (AID 588379; active means well fitted inhibition curve with a large enough effect; further: 0% is about no effect). In outline: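 HeLa cells stably expressing Vif and A3G-eYFP, 700 cells/well, incubated overnight at 37 deg C, then exposed to compound overnight at 37 deg C. Inhibition of Vif-mediated degradation read as increased yellow fluorescence (Ex 488/Em 500-530) by laser-scanning cytometry.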

A short description of assay [9]: qHTS assay for small molecule antagonists of peroxisome proliferator-activated receptor delta signaling (AID 588535; active means well fitted inhibition curve with a large enough effect in the signal ratio, with a control signal flat, not every such curve was filed as active; the % refers to the signal ratio;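 on max response: cells co-treated with a PPAR-delta agonist as stimulator during compound exposure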). As to conditions: HEK293T PPARd-UAS-bla, beta-lactamase FRET ratio, 18 h; 460 nm channel. The essentials:
(§1)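 HEK293T PPAR-delta-UAS-bla cells, 4000/well, 2% charcoal/dextran FBS; 5 h 37 C; cpd titration; 18 h 37 C; CCF4 2 h RT; FI 460/530 nm; Hill fit → IC50, efficacy.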

Assay [10] concerns the target Peroxisome proliferator-activated receptor delta (Homo sapiens) (UniProt Q03181). The description is as above. In outline:
as §1

The target of assay [11] is Peroxisome proliferator-activated receptor gamma (Homo sapiens) (UniProt P37231). As to the kind of experiment: qHTS assay for small molecule agonists of peroxisome proliferator-activated receptor gamma signaling (AID 588536; active means well fitted curve in the direction sought with a large enough effect in the signal ratio, with a control signal flat, not every such curve was filed as active; the % refers to the signal ratio;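 further: 0% = DMSO basal wells and 100% = rosiglitazone at 2 µM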). In outline:
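Test agents, titrated, stimulated HEK293 UAS-bla cells overnight (16 h, 37 C). Substrate CCF4 was then added for two hours at room temperature before fluorescence reading.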

Assay [12] is described as follows: qHTS assay for small molecule agonists of retinoid X receptor alpha signaling (AID 588544).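 On activation: 0% = DMSO basal wells and 100% = reference agonist.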 The note with it: HEK293T RXRa-UAS-bla, beta-lactamase reporter, 18 h; 530 nm emission.
Assay [13] concerns the target Retinoic acid receptor RXR-alpha (Homo sapiens) (UniProt P19793). The description is as above.
A short description of assay [14]: qHTS assay for small molecule antagonists of retinoid X receptor alpha signaling (AID 588546; active means well fitted inhibition curve with a large enough effect in the signal ratio, with a control signal flat, not every such curve was filed as active; the % refers to the signal ratio;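 further: cells stimulated with 9-cis-retinoic acid as agonist; on the % scale 0 is the no-effect control and ±100 the full control effect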). As to conditions: HEK293T RXRa-UAS-bla, beta-lactamase ratio, antagonist mode; measured here: W530 green channel, cytotoxicity proxy. In outline: (§2)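 Beta-lactamase reporter inhibition, read as CCF4 fluorescence ratio (ex 405, em 460/530 nm) after 2 h at RT. HEK293T UAS-bla cells, 2500/well, were stimulated with 9-cis-RA at 500 or 100 nM final alongside test compound for 18 h at 37 C.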

The target in assay [15] is Retinoic acid receptor RXR-alpha (Homo sapiens) (UniProt P19793). The description is as above. As to conditions: HEK293T RXRa-UAS-bla, beta-lactamase ratio, antagonist mode. The essentials: as §2
Assay [16] deals with Glucocorticoid receptor (Homo sapiens) (UniProt P04150). As to the kind of experiment: qHTS assay for small molecule antagonists of glucocorticoid receptor signaling (AID 588533; active means well fitted inhibition curve with a large enough effect in the signal ratio, with a control signal flat, not every such curve was filed as active; the % refers to the signal ratio). The essentials: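 Antagonist-mode qHTS: compound titrations added to GRE-bla HeLa cells, then dexamethasone 2 nM final; 18 h, 37 C. CCF4 FRET fluorescence normalized to dexamethasone and DMSO; IC50 from Hill fit.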

The target in assay [17] is Androgen receptor (Homo sapiens) (UniProt P10275). Put plainly: qHTS assay for small molecule antagonists of androgen receptor signaling (AID 588516; active means well fitted curve in the direction sought with a large enough effect in the signal ratio, with a control signal flat, not every such curve was filed as active; the % refers to the signal ratio; further: on the % scale 0 is the no-effect control and ±100 the full control effect). In outline: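 AR-UAS-bla-GripTite HEK 293 cells (2000/well, 5 h at 37 C) received compound titrations, then R1881 at 10 nM final; after 16 h at 37 C, CCF4 dye 2 h RT, beta-lactamase fluorescence read; IC50 from Hill fits.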

Where “and” joins values, the source holds several entries; their conditions need not be identical. Identical values can stand only once. Inconclusive results are not listed. Calls of active or inactive are those of the source. Unless noted, the call rests on the fitted dose curve.

Chain of Estrogen receptor (Homo sapiens) (P03372 whole entry, looked up): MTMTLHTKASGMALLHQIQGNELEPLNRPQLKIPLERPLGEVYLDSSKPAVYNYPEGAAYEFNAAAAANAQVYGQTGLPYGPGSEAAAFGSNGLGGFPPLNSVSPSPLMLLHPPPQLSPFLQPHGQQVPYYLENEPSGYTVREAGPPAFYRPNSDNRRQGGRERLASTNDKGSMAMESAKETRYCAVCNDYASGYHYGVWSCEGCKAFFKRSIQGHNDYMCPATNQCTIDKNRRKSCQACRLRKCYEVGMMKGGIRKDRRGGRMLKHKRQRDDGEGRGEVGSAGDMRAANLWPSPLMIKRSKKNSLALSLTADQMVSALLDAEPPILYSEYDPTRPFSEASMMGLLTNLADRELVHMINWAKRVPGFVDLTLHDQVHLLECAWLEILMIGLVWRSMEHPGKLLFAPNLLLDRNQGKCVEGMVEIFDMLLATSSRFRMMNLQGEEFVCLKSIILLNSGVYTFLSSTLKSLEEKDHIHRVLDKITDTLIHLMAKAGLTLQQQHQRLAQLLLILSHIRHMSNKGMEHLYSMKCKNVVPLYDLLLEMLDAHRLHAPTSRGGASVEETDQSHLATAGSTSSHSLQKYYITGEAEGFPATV
Chain of Bile acid receptor (Homo sapiens) (Q96RI1 whole entry, looked up): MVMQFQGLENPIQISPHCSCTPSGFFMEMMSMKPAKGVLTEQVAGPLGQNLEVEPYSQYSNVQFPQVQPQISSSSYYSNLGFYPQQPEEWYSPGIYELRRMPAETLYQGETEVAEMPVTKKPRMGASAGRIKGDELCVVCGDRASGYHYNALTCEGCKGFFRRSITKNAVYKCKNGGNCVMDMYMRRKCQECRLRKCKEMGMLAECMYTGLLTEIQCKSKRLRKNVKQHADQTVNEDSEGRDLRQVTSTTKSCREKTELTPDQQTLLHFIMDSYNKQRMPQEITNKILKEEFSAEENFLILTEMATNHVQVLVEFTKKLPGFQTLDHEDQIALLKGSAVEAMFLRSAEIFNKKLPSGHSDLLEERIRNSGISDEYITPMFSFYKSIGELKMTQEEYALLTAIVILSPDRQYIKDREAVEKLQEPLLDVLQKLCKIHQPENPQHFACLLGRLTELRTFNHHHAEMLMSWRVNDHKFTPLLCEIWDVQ
Chain of Thyroid hormone receptor beta (Homo sapiens) (P10828 whole entry, looked up): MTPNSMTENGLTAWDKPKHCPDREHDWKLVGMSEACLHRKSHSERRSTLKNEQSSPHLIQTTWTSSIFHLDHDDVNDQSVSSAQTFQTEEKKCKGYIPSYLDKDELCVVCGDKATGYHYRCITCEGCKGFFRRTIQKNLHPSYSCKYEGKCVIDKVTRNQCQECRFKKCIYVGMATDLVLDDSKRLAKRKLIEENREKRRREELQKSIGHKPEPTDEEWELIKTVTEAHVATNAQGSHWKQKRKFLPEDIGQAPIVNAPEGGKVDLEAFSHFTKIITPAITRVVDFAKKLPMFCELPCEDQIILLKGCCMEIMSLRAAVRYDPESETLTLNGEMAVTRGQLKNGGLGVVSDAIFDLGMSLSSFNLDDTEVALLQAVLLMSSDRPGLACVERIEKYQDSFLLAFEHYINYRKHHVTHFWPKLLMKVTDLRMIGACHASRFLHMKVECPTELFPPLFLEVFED
Chain of Peroxisome proliferator-activated receptor gamma (Homo sapiens) (P37231 whole entry, looked up): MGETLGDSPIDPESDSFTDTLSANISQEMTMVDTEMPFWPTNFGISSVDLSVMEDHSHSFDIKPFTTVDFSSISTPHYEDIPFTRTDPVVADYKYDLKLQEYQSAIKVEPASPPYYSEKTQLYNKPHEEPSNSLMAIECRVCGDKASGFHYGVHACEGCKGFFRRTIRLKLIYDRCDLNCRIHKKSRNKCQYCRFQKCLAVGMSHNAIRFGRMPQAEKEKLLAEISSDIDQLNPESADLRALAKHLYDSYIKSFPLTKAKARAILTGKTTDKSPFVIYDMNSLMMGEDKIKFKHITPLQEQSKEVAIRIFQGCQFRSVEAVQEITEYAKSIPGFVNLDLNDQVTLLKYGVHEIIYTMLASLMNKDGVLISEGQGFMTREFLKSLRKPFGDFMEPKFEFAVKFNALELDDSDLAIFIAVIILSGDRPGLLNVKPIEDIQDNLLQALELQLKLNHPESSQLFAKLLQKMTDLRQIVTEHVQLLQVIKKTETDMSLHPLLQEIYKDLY
Chain of Vitamin D3 receptor (Homo sapiens) (P11473 whole entry, looked up): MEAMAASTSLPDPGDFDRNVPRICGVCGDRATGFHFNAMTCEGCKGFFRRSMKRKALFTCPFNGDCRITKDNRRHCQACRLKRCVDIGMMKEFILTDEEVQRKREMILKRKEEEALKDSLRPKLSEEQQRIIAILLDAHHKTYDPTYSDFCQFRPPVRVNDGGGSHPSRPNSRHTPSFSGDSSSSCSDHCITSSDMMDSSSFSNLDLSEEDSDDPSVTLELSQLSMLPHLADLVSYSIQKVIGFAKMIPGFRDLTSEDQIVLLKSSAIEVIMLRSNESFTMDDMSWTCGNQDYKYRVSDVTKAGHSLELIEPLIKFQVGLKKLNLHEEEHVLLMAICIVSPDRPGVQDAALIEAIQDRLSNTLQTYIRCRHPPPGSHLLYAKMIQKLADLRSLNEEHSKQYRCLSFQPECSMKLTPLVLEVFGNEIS
Chain of Ubiquitin carboxyl-terminal hydrolase 1 (Homo sapiens) (O94782 whole entry, looked up): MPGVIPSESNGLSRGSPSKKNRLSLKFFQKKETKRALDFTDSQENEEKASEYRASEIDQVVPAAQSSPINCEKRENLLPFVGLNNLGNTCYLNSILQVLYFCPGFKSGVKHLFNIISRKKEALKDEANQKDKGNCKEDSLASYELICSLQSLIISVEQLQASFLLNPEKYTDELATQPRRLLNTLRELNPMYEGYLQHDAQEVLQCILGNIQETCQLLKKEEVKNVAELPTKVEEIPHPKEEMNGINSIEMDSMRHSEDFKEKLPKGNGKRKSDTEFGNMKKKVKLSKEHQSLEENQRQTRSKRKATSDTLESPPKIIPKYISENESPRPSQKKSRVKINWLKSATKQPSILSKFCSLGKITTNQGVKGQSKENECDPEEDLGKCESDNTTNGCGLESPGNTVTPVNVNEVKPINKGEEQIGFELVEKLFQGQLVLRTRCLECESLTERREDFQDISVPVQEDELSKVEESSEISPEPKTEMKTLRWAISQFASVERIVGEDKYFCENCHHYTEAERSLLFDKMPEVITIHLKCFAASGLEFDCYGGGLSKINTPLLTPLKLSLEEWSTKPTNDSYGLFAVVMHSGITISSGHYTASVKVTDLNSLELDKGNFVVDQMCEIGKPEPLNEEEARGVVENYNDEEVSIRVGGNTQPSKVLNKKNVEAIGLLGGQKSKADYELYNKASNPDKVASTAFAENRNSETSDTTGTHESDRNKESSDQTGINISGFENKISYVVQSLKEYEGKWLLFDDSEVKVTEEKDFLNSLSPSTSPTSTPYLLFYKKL
Chain of Retinoic acid receptor RXR-alpha (Homo sapiens) (P19793 whole entry, looked up): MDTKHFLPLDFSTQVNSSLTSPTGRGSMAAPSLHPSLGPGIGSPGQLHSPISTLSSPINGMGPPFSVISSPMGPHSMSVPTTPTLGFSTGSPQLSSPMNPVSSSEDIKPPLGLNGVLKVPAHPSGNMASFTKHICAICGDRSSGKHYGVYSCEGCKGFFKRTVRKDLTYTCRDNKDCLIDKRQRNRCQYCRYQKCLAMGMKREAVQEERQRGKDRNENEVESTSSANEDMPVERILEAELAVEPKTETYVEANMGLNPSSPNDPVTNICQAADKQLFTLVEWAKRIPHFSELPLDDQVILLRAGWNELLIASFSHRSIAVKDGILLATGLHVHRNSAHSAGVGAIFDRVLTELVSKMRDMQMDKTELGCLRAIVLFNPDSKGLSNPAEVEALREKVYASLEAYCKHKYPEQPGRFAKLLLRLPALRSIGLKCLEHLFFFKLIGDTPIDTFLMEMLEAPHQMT
Chain of Peroxisome proliferator-activated receptor delta (Homo sapiens) (Q03181 whole entry, looked up): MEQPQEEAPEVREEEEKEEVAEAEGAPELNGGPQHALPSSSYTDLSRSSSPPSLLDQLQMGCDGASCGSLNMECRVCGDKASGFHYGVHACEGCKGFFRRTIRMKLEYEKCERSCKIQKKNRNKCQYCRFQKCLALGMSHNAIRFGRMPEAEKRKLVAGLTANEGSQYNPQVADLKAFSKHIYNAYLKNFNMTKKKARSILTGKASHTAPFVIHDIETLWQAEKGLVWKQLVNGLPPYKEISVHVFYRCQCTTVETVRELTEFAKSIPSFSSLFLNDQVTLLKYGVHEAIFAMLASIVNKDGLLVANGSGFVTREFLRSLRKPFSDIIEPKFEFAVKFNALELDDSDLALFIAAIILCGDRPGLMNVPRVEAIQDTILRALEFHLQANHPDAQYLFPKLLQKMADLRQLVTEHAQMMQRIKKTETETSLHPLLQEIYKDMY
Chain of Glucocorticoid receptor (Homo sapiens) (P04150 whole entry, looked up): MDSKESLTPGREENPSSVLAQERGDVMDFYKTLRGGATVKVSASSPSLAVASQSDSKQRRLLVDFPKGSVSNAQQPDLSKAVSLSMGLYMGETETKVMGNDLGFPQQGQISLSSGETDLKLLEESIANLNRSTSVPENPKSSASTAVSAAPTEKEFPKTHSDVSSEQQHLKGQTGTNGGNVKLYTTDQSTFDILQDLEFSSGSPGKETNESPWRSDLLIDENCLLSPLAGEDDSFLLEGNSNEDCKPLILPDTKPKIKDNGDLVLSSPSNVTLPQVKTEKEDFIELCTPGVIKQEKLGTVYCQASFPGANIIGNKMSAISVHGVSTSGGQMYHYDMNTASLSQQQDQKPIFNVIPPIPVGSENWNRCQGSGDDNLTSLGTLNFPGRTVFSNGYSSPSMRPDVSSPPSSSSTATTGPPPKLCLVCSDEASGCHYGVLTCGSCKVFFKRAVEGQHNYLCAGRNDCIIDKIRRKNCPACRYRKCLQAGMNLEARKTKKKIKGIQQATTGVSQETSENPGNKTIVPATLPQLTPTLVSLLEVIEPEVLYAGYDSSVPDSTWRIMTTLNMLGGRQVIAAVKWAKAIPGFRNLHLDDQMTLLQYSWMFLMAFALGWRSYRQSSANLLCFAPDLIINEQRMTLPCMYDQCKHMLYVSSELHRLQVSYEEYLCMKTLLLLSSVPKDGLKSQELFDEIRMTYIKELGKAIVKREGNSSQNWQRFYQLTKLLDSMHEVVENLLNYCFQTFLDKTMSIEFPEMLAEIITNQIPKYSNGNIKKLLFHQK

Take `C[C@H](CCC(=O)O)[C@H]1CC[C@H]2[C@@H]3CC[C@@H]4C[C@H](O)CC[C@]4(C)[C@H]3C[C@H](O)[C@]12C`: the Potency entry in assay [1] and in [2] was “inactive” throughout. For the same compound, the call in assay [3], in assay [5], in [6] and in [7] was inactive. Further, the activation in assay [4] was -6.09% (inactive).

As to `Cc1cc(-c2ccc(N=Nc3ccc4c(S(=O)(=O)O)cc(S(=O)(=O)O)c(N)c4c3O)c(C)c2)ccc1N=Nc1ccc2c(S(=O)(=O)O)cc(S(=O)(=O)O)c(N)c2c1O`, in assay [1], the Potency is 11.2 µM (active) and 25.1 µM (active). For the same compound, the call in assay [8] was inactive.

For `Nc1ncnc2c1ncn2[C@H]1CC[C@@H](CO)O1`, the Potency result in assay [1] and in [2] was “inactive” in each case. In addition, the compound was classed as inactive in assay [3], in [10], in [11], in [5], in assay [6] and in assay [13]. Moreover, the compound was classed as inactive in assay [7]. The max response in assay [9] was -13.3% and 61.6%; in assay [12], 11.3% and 13.8%; in assay [14] it was 0.911%; in [15] it was -6.41% (inactive).

As to `OCl`, the Potency result in assay [1] and in assay [2] was “inactive” in each case. Further, the compound was called inactive in assay [3], in assay [10], in [11], in [5], in assay [6] and in assay [13]. Also, the outcome in assay [7] was inactive. Besides, in assay [4], the activation was -3.26% (inactive). For the same compound, the max response was -10.3% in assay [9], -6.54% in [12], 1.84% in [14] and 40.5% (inactive) in [15].

Consider `C[C@@](Cc1ccc(O)c(O)c1)(NN)C(=O)O`, for which the Potency entry in assay [1] is “inactive”. The outcome in assay [8] was inactive.

On to `C[Se]CC[C@H](N)C(=O)O`, for which the Potency entry in assay [1] is “inactive”.

On to `CC(C)(CO)[C@@H](O)C(=O)NCCC(=O)NCCSSCCNC(=O)CCNC(=O)[C@H](O)C(C)(C)CO`, for which the Potency result in [1] was “inactive”.

`c1ccc2ccccc2c1`: the Potency entry in assay [1] and in assay [2] was “inactive” throughout. Besides, the call in assay [3], in [10], in assay [11], in assay [5], in [6] and in assay [13] was inactive. The result in assay [7] was inactive. Further, the max response in [9] was -2.63% and 30.7%; in [12], -8.1% and -18.9%; in [14], -9.07% and -13.7%; in [15] it was 0.585% (inactive) and 18.2% (inactive).

In the case of `OC[C@H]1O[C@@H]2O[C@H]3[C@H](O)[C@@H](O)[C@@H](O[C@H]4[C@H](O)[C@@H](O)[C@@H](O[C@H]5[C@H](O)[C@@H](O)[C@@H](O[C@H]6[C@H](O)[C@@H](O)[C@@H](O[C@H]7[C@H](O)[C@@H](O)[C@@H](O[C@H]1[C@H](O)[C@H]2O)O[C@@H]7CO)O[C@@H]6CO)O[C@@H]5CO)O[C@@H]4CO)O[C@@H]3CO`, the Potency entry in assay [1], in assay [2] and in assay [16] was “inactive” throughout. The activation in assay [4] was 3.77% (inactive) and 9.85% (inactive). In addition, the outcome in [11], in assay [5], in assay [6], in assay [13] and in [7] was inactive. Moreover, the max response in assay [12] was 1.28% and -5.56%; in assay [14], 2.15% and -14.7%; in assay [15], -7.96% (inactive) and -14.1% (inactive).

Regarding `CCCCC(CC)COS(=O)(=O)O` (stereo not given), the Potency entry in assay [1] and in assay [2] was “inactive” in each case. Moreover, the result in [3], in [10], in [5], in assay [6], in [13] and in assay [7] was inactive. Further, the max response was -7.66% in assay [9], -9.2% in assay [12], -15.9% in [14] and 7.69% (inactive) in [15].

With `CCOC(=O)c1c[nH]c2cc(OCC(C)C)c(OCC(C)C)cc2c1=O`, the Potency entry in assay [1] was “inactive”.

`CC(CNC(=O)c1cccnc1)NC(=O)c1cccnc1` (stereo not given): the Potency result in assay [1] was “inactive”.

For the compound `OCCOCCOCCO`, the Potency result in assay [1], in assay [2] and in assay [16] was “inactive” throughout. Besides, the compound was called inactive in assay [17], in assay [11], in assay [5], in [6] and in [13]. In addition, the activation in assay [4] was -3.1% (inactive) and -7.85% (inactive). For the same compound, the max response is -8.79% and -11.6% in assay [12]; -16.7% and -5.33% in assay [14]; 0.587% (inactive) and -7.45% (inactive) in assay [15].

For `O=C(CCCN1CCN2CCCC2C1)c1ccc(F)cc1` (stereo not given), in [1], the Potency result was “inactive”.

Turning to `O=c1n(CC2CO2)c(=O)n(CC2CO2)c(=O)n1CC1CO1` (stereo not given), the Potency result in assay [1], in [2] and in assay [16] was “inactive” throughout. Besides, the activation in [4] was -4.93% (inactive). In addition, the call in assay [6] and in [7] was inactive. The max response was 19.5% in assay [14] and -59.1% (inactive) in assay [15].

Regarding `[O-][N+](=Nc1ccccc1)c1ccccc1`, the Potency result in assay [1], in assay [2] and in assay [16] was “inactive” in each case. Also, the activation in assay [4] is 3.15% (inactive). Also, the max response is 22.2% in [9], -6.82% in assay [12], -0.56% in assay [14] and 1.34% (inactive) in [15]. Moreover, the call in [10], in assay [11], in assay [13] and in assay [7] was inactive.

As to `Cc1ccc(S(=O)(=O)O)cc1C`, the Potency result in assay [1], in assay [2] and in assay [16] was “inactive” each time. Also, the activation in assay [4] was 2.36% (inactive). Moreover, the max response was -12.1% in [9], -1.2% in assay [12], -21.8% in [14] and 10.6% (inactive) in assay [15]. The call in [10], in assay [11], in [5], in assay [6] and in assay [13] was inactive.
